This is an account of results in PubChem BioAssay AID504773 (Broad Institute, 2011).

Entries with a potency or affinity are not part of this list. Calls of active or inactive are those of the source.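 The calls were made as follows: active = polarization signal falls with dose and the fitted half-maximal concentration is at or below ten times the sample's top valid dose; inconclusive = flat curve at 30 to 70% inhibition, or poor fit; inactive = signal rises, flat within 30%, or potency beyond limit.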

For the experiment, the target named is Golgi-associated PDZ and coiled-coil motif-containing protein (Homo sapiens) (UniProt Q9HD26). The experiment can be described thus: CAL PDZ peptide-binding inhibitors, dose response, biochemical, fluorescence polarization, Cerulean-tagged CAL PDZ, cherry-picks (AID 504773).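 Also: 0% = DMSO neutral wells and -100% = excess unlabeled competitor peptide wells.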 Particulars: 1 h; series mostly up to 50 µM; activity change, negative = inhibition: at the top concentration. (In general: In fluorescence polarisation assays a small probe gives low polarisation when free and higher when bound to something large.)
`CC(C)CN1CCN(Cc2cccc3c2OCO3)CC1CCO` (stereo unspecified): the “activity change, negative = inhibition” value is 6.14% (inactive).
`COc1cc(/C=C2\C(=O)NC(=O)N(c3ccccc3)C2=O)c([N+](=O)[O-])cc1OC`: the “activity change, negative = inhibition” value was 4.94% (inactive).
For the compound `O=C1CN=C(c2ccccc2)c2oc3ccc(Br)cc3c2N1`, the “activity change, negative = inhibition” value is 11.9% (inactive).
Then `O=c1[nH]c(CN2CC=C(c3ccccc3)CC2)nc2scc(-c3ccccc3)c12`, with 6.71% (inactive); and `COc1ccc(CNCCc2c[nH]c3ccccc23)c(OC)c1OC`, with 8.02% (inactive); and `O=C(c1ccc(F)cc1Cl)N1CCC2(CC1)OCCO2`, with 20.1% (inactive).
Then `Cn1c(=O)c2c(nc(-c3ccc(N(CCCl)CCCl)cc3)n2C)n(C)c1=O`, with 1.8% (inactive); and `Cc1cc(C)c(C(=O)N2CCC3(CC2)OCCO3)c(C)c1`, with -7.3% (inactive).
`COc1cc(C)cc(CN2CC=C(c3ccccc3)CC2)c1O`: the “activity change, negative = inhibition” value was 9.35% (inactive).
Take `CSC1=NP(=S)(SC)N2CCCC2=C1C#N` (stereo unspecified): the “activity change, negative = inhibition” value was 13.6% (inactive).
As to `c1ccc2[nH]c(CCNC3CCCCC3)nc2c1`, the “activity change, negative = inhibition” value is 7.1% (inactive).
